Data on one sequence can be found in article PMC7862700, “An all-to-all approach to the identification of sequence-specific readers for epigenetic DNA modifications on cytosine”.

Holding throughout (test): DAPPL (digital affinity profiling via proximity ligation, sequencing); 10 mM Tris-HCl pH 7.5, 50 mM NaCl, 1 mM DTT, 4% glycerol, room temperature, 30 min; GST-TFs on glutathione beads, 16-mer random dsDNA library, 0.1% formaldehyde crosslink after washing; high values mean tight binding
One experiment has as its target T1, FEV (Homo sapiens, UniProt Q99581 1-238).
T1 sequence: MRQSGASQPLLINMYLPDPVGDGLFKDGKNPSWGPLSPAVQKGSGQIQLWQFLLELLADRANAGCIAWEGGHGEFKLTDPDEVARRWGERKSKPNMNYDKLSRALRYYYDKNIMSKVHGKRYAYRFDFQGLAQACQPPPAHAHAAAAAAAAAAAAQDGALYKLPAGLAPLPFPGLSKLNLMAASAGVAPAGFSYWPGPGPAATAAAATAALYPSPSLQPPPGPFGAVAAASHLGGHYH
The conditions noted are these: protein: recombinant; tags: N-terminal GST; dsDNA, one strand shown. In a few lines: (§1)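 Binding signal is given per hexamer as its read frequency for a factor divided by its frequency in the tag-only sample. GST-fused human transcription factors were expressed in yeast, captured on glutathione beads, barcoded with DNA and pooled with that sample, then incubated with 200 nmole of a 16-mer random double-stranded DNA library in Tris/NaCl/DTT/glycerol buffer for 30 min at room temperature. The pools were then washed, crosslinked, proximity-ligated, amplified by PCR and sequenced on an Illumina NextSeq500.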

The next experiment concerns the target ETV5 (Homo sapiens, UniProt P41161 1-510). The conditions noted are these: protein: recombinant; tags: N-terminal GST; dsDNA, one strand shown. Put shortly: as §1
A further experiment addresses HSF1 (Homo sapiens, UniProt Q00613 1-529). The conditions noted are these: protein: recombinant; tags: N-terminal GST; chain copies: 3; dsDNA, one strand shown. Put shortly:
as §1

The next experiment deals with T2, SPIC (Homo sapiens, UniProt Q8N5J4 1-248).
T2 sequence: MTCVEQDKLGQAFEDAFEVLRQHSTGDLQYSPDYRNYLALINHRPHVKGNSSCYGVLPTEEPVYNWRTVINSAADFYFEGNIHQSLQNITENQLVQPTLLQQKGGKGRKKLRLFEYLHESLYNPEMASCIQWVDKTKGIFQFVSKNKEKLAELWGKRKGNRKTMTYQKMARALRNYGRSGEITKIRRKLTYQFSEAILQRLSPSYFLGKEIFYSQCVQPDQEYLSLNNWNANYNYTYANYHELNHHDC
The conditions noted are these: protein: recombinant; tags: N-terminal GST; dsDNA, one strand shown. Put shortly: as §1

Another experiment addresses ELF4 (Homo sapiens, UniProt Q99607 1-663). The conditions noted are these: protein: recombinant; tags: N-terminal GST; dsDNA, one strand shown. Put shortly:
as §1

Another experiment addresses T3, ELK4 (Homo sapiens, UniProt P28324-2 1-405).
T3 sequence: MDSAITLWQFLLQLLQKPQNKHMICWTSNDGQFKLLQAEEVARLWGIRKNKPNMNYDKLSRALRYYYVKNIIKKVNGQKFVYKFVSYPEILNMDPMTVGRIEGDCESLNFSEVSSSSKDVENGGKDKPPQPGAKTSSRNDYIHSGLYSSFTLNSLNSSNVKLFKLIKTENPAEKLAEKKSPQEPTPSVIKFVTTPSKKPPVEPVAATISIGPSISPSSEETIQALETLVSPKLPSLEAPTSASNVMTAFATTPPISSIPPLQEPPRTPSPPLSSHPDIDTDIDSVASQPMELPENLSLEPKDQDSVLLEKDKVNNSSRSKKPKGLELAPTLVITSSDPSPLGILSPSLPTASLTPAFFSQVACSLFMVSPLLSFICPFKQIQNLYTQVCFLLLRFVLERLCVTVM
The conditions noted are these: protein: recombinant; tags: N-terminal GST; dsDNA, one strand shown. In a few lines:
as §1

In another experiment the target is T4, ETV2 (Homo sapiens, UniProt O00321 1-342).
T4 sequence: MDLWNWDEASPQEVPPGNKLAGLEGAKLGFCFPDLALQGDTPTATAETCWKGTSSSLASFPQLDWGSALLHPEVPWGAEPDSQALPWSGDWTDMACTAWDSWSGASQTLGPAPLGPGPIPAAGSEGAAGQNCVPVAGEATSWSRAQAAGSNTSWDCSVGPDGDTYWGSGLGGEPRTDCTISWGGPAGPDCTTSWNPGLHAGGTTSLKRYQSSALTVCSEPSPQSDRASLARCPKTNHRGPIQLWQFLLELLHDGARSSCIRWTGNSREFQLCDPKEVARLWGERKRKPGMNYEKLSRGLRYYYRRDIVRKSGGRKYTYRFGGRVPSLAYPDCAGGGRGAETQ
The conditions noted are these: protein: recombinant; tags: N-terminal GST; dsDNA, one strand shown. In a few lines:
as §1

A further experiment addresses T5, ELF3 (Homo sapiens, UniProt P78545 1-371).
T5 sequence: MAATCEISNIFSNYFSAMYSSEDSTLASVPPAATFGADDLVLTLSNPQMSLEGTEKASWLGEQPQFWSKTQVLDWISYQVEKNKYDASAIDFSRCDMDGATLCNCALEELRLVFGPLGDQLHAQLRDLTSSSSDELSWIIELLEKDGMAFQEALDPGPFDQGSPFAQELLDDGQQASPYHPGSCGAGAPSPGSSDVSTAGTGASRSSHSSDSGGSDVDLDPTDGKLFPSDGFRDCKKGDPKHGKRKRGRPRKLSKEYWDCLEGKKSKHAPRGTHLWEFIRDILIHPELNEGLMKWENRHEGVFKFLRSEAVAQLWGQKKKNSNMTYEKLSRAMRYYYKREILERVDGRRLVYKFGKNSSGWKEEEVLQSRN
The conditions noted are these: protein: recombinant; tags: N-terminal GST; dsDNA, one strand shown. In a few lines:
as §1

A further experiment deals with CRX (Homo sapiens, UniProt O43186 1-299). The conditions noted are these: protein: recombinant; tags: N-terminal GST; dsDNA, one strand shown. In a few lines:
as §1

The target in another experiment is ETV1 (Homo sapiens, UniProt P50549 1-477). The conditions noted are these: protein: recombinant; tags: N-terminal GST; dsDNA, one strand shown. Put shortly:
as §1

The target of another experiment is T6, ERF (Homo sapiens, UniProt P50548 1-548).
T6 sequence: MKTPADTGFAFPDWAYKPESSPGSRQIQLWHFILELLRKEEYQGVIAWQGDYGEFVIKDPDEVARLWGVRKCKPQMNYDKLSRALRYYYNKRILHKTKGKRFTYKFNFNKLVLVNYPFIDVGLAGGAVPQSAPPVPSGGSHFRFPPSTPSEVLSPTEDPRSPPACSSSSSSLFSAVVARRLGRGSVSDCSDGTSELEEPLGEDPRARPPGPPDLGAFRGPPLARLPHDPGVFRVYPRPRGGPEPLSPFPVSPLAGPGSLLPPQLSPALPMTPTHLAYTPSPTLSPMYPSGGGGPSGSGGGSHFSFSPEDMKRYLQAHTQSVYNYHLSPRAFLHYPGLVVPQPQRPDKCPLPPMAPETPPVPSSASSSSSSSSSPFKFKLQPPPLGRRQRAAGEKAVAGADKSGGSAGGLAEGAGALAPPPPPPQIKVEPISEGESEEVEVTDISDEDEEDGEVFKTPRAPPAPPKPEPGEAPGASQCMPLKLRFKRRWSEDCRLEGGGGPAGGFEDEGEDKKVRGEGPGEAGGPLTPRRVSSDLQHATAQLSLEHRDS
The conditions noted are these: protein: recombinant; tags: N-terminal GST; dsDNA, one strand shown. In a few lines: as §1

A further experiment has as its target T7, ETV3L (Homo sapiens, UniProt Q6ZN32 1-361).
T7 sequence: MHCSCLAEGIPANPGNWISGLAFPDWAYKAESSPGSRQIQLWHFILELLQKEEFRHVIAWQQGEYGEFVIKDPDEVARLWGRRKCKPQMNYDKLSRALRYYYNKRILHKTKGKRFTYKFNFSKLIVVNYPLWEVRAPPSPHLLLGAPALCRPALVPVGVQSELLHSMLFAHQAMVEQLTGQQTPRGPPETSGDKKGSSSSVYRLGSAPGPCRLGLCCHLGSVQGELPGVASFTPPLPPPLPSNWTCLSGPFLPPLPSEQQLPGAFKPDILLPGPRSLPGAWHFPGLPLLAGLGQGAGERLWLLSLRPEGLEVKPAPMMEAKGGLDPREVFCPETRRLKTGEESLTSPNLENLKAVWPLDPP
The conditions noted are these: protein: recombinant; tags: N-terminal GST; dsDNA, one strand shown. In a few lines:
as §1

The target in another experiment is T8, ETS2 (Homo sapiens, UniProt P15036 1-469).
T8 sequence: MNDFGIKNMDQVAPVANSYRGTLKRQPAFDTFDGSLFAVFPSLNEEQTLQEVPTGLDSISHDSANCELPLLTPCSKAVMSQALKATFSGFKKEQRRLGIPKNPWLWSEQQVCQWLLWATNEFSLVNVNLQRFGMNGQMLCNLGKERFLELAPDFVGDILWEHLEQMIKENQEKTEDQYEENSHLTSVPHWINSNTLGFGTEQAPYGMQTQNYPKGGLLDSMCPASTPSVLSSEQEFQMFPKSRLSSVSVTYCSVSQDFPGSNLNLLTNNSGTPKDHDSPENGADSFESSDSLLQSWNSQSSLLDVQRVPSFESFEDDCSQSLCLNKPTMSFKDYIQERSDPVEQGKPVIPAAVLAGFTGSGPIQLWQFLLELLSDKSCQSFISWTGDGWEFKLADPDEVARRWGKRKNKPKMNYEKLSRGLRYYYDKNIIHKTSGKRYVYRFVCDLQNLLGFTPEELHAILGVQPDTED
The conditions noted are these: protein: recombinant; tags: N-terminal GST; dsDNA, one strand shown. Put shortly: as §1

For a further experiment, the target named is T9, SPDEF (Homo sapiens, UniProt O95238 1-335).
T9 sequence: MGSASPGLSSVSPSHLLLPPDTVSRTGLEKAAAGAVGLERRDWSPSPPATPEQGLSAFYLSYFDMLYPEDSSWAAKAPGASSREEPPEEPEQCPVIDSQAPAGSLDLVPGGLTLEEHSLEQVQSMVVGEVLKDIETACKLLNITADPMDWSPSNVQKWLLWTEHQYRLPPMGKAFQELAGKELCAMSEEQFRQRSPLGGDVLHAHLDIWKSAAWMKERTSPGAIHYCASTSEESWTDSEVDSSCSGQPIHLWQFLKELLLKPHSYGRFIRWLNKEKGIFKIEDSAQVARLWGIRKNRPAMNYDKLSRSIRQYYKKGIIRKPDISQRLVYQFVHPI
The conditions noted are these: protein: recombinant; tags: N-terminal GST; dsDNA, one strand shown. In a few lines:
as §1

The target in the next experiment is T10, ETV7 (Homo sapiens, UniProt Q9Y603 1-341).
T10 sequence: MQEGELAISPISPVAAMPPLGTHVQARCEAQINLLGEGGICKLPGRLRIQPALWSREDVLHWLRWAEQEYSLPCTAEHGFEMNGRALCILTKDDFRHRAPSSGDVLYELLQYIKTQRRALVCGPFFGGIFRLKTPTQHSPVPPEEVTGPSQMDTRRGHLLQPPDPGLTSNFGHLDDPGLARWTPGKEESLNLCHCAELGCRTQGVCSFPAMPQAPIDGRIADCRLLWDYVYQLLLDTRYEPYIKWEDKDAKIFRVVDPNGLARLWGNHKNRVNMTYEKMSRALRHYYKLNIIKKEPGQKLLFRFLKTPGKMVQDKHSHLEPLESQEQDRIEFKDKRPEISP
The conditions noted are these: protein: recombinant; tags: N-terminal GST; dsDNA, one strand shown. In a few lines:
as §1

A further experiment has as its target T11, ELF5 (Homo sapiens, UniProt Q9UKW6-2 1-255).
T11 sequence: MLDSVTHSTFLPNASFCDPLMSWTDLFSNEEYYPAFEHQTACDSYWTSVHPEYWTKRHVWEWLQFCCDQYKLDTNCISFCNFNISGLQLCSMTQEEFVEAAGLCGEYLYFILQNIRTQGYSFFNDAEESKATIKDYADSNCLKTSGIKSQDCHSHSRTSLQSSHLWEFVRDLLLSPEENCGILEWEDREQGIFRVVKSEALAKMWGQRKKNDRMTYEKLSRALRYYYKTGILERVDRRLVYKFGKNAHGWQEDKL
The conditions noted are these: protein: recombinant; tags: N-terminal GST; dsDNA, one strand shown. In a few lines: as §1

The target in another experiment is T12, ETV3 (Homo sapiens, UniProt P41162-2 1-143).
T12 sequence: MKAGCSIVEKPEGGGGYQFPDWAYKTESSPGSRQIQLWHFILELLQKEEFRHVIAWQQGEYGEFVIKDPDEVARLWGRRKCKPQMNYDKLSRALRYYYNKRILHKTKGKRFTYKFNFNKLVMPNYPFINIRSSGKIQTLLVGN
The conditions noted are these: protein: recombinant; tags: N-terminal GST; dsDNA, one strand shown. In a few lines: as §1

The next experiment deals with ETV6 (Homo sapiens, UniProt P41212 1-452). The conditions noted are these: protein: recombinant; tags: N-terminal GST; dsDNA, one strand shown. Put shortly:
as §1

ETV5, sequence (P41161 whole entry): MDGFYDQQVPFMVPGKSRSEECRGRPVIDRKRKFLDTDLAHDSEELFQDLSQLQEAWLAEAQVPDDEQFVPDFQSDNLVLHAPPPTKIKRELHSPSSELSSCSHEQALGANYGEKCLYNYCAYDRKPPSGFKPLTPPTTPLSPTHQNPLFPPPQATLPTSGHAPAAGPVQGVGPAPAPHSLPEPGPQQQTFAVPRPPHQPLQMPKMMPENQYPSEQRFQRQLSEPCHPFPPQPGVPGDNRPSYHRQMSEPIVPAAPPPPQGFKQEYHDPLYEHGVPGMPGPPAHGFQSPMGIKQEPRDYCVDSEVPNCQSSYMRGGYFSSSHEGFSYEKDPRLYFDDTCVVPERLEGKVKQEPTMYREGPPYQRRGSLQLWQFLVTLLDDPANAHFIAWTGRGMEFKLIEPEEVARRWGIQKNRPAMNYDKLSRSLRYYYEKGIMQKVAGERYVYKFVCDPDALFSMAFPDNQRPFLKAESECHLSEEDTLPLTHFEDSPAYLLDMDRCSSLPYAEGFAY
ELF4, sequence (Q99607 whole entry): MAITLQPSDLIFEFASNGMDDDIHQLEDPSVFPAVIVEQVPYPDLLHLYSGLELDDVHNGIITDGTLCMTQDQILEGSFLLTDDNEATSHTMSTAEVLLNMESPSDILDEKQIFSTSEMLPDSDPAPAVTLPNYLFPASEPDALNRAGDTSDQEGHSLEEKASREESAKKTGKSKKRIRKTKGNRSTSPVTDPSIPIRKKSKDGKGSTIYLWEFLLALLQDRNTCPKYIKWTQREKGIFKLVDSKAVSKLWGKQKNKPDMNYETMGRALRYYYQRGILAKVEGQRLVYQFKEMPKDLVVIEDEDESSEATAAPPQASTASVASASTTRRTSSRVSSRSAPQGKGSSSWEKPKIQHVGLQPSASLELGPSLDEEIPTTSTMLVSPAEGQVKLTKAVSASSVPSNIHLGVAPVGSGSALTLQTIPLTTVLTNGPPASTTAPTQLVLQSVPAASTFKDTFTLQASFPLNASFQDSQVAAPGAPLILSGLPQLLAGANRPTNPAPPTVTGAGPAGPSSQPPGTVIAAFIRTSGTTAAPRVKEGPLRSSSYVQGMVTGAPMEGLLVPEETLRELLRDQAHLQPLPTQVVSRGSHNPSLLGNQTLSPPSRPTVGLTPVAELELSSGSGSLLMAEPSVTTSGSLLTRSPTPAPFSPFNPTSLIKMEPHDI
HSF1, sequence (Q00613 whole entry): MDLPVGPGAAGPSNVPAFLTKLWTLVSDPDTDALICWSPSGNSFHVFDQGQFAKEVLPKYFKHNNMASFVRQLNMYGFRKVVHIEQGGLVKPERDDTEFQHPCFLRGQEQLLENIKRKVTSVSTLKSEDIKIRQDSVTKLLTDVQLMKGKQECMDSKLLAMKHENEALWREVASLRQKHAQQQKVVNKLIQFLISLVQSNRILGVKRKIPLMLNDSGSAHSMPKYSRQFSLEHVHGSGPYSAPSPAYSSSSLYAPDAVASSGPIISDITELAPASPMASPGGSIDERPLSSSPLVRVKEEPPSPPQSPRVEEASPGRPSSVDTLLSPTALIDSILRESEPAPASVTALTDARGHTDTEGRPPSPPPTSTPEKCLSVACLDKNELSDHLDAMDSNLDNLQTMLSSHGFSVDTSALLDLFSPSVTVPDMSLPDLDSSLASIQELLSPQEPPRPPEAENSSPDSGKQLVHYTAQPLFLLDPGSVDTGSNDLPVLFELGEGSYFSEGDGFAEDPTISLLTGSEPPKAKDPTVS
ETV1, sequence (P50549 whole entry): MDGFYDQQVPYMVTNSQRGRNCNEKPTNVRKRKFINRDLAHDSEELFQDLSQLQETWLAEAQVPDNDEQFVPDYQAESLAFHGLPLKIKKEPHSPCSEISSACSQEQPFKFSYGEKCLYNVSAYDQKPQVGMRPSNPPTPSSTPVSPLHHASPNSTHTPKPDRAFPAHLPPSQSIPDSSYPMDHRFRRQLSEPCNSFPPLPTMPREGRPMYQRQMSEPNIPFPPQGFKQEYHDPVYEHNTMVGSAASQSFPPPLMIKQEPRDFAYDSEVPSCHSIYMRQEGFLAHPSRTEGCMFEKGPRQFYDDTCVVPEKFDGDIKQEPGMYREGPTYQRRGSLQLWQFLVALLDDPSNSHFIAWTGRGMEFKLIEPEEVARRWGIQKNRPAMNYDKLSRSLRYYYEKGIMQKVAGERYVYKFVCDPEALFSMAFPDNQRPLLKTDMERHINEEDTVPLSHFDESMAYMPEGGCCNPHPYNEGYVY
ETV6, sequence (P41212 whole entry): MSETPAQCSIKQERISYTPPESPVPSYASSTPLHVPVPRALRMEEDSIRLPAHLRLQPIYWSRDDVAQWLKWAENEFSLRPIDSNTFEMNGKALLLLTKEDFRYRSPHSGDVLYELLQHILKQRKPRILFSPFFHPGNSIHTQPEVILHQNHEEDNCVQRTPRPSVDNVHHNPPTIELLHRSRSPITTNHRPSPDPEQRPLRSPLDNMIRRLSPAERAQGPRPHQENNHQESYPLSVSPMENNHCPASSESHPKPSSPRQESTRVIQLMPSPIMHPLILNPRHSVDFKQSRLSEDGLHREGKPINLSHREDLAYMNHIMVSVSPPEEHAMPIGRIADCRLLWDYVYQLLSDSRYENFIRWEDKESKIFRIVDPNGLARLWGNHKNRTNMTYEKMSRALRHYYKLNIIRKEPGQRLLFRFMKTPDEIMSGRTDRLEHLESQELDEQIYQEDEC
CRX, sequence (O43186 whole entry): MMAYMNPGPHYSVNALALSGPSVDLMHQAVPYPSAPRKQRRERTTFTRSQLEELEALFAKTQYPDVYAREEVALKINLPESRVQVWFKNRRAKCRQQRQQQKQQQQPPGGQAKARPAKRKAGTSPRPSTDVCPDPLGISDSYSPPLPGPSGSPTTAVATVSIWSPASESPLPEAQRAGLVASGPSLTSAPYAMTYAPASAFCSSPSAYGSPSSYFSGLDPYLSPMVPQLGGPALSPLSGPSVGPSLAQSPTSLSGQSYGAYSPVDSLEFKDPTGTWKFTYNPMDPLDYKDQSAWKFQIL

Regarding AACATT, the binding signal is 1.2 fold enrichment (6-mer frequency, TF over GST control) in the experiment with FEV; 1.31 fold enrichment (6-mer frequency, TF over GST control) in the experiment with ETV5; 1.99 fold enrichment (6-mer frequency, TF over GST control) with HSF1; 1.21 fold enrichment (6-mer frequency, TF over GST control) with SPIC; 1.29 fold enrichment (6-mer frequency, TF over GST control) with ELF4; 1.31 fold enrichment (6-mer frequency, TF over GST control) with ELK4. Further, the binding signal in the experiment with ETV2 is 1.29 fold enrichment (6-mer frequency, TF over GST control); with ELF3, 1.33 fold enrichment (6-mer frequency, TF over GST control); with CRX, 1.34 fold enrichment (6-mer frequency, TF over GST control); with ETV1, 1.29 fold enrichment (6-mer frequency, TF over GST control); in the experiment with ERF it was 1.33 fold enrichment (6-mer frequency, TF over GST control); with ETV3L it was 1.34 fold enrichment (6-mer frequency, TF over GST control). Moreover, the binding signal is 1.29 fold enrichment (6-mer frequency, TF over GST control) in the experiment with ETS2; 1.16 fold enrichment (6-mer frequency, TF over GST control) with SPDEF; 1.36 fold enrichment (6-mer frequency, TF over GST control) with ETV7; 1.3 fold enrichment (6-mer frequency, TF over GST control) with ELF5; 1.32 fold enrichment (6-mer frequency, TF over GST control) with ETV3; 1.39 fold enrichment (6-mer frequency, TF over GST control) in the experiment with ETV6.
